# Source: ChEMBL document CHEMBL1961873, “Compounds: GSK PKIS; Assays: Nanosyn kinase panel” (2012)
# Experiments:
# [1] = target: Sphingosine kinase 1 (Homo sapiens) (UniProt Q9NYA1); settings: at 1 µM;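 also: mean SPHK1 inhibition value reported from the GSK PKIS kinase panel screen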
# [2] = target: T1, Sphingosine kinase 2 (Homo sapiens) (UniProt Q9NRA0); settings: at 0.1 µM
# T1 sequence (whole entry): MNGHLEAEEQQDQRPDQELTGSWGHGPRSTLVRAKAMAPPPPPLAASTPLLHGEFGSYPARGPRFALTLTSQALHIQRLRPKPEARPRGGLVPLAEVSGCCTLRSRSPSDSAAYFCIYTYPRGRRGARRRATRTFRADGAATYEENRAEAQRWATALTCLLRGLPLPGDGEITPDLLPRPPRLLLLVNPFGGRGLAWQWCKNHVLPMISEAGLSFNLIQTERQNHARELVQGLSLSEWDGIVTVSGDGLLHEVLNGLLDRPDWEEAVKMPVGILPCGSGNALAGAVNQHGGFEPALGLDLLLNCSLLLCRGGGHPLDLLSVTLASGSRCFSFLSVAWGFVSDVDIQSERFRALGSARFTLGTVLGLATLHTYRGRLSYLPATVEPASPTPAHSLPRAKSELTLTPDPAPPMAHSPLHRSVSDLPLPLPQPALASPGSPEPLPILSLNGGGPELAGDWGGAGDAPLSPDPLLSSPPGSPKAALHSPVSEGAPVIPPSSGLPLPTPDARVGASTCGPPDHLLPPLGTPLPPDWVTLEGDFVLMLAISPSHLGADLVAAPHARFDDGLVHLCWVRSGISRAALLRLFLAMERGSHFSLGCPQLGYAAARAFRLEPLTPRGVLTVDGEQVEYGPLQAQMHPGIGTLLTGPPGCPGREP
# [3] = target: T1, Sphingosine kinase 2 (Homo sapiens); settings: at 1 µM
# [4] = target: Casein kinase II subunit alpha (Homo sapiens) (UniProt P68400); settings: at 0.1 µM
# Sequence of Casein kinase II subunit alpha (Homo sapiens) (P68400 whole entry, looked up): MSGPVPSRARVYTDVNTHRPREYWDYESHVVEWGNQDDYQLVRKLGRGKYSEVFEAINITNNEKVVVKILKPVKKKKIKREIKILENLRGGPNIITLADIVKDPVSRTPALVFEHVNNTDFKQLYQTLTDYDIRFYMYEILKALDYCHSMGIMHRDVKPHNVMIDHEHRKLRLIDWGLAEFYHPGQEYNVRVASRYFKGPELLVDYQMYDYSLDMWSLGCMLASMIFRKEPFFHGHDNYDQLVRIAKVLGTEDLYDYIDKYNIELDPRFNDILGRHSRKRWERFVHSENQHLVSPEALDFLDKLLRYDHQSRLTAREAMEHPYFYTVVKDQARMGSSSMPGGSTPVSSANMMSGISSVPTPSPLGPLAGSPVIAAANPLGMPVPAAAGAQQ
# [5] = target: Casein kinase II subunit alpha (Homo sapiens) (UniProt P68400); settings: at 1 µM
# [6] = target: T2, Inhibitor of nuclear factor kappa-B kinase subunit alpha (Homo sapiens) (UniProt O15111); settings: at 0.1 µM
# T2 sequence (whole entry): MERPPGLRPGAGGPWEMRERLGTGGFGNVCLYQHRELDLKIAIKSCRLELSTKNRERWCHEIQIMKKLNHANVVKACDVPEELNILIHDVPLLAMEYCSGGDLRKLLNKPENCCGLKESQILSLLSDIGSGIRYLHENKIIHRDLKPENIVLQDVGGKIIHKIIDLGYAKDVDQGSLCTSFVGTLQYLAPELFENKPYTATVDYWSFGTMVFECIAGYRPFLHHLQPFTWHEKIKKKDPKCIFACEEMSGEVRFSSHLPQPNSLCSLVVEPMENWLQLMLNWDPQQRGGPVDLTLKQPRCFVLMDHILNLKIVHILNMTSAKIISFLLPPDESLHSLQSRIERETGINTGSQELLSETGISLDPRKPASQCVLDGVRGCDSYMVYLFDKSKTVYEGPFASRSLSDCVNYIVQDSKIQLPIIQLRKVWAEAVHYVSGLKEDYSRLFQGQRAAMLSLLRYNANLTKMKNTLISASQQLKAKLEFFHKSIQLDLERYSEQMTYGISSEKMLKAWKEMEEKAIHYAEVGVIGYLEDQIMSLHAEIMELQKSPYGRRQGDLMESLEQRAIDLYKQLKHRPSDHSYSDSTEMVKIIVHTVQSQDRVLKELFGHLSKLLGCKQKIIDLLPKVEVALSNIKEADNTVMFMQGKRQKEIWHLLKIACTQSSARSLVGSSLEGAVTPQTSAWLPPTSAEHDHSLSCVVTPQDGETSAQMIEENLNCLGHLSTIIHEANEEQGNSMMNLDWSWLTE
# [7] = target: T2, Inhibitor of nuclear factor kappa-B kinase subunit alpha (Homo sapiens); settings: at 1 µM
# [8] = target: T3, Inhibitor of nuclear factor kappa-B kinase subunit beta (Homo sapiens) (UniProt O14920); settings: at 0.1 µM
# T3 sequence (whole entry): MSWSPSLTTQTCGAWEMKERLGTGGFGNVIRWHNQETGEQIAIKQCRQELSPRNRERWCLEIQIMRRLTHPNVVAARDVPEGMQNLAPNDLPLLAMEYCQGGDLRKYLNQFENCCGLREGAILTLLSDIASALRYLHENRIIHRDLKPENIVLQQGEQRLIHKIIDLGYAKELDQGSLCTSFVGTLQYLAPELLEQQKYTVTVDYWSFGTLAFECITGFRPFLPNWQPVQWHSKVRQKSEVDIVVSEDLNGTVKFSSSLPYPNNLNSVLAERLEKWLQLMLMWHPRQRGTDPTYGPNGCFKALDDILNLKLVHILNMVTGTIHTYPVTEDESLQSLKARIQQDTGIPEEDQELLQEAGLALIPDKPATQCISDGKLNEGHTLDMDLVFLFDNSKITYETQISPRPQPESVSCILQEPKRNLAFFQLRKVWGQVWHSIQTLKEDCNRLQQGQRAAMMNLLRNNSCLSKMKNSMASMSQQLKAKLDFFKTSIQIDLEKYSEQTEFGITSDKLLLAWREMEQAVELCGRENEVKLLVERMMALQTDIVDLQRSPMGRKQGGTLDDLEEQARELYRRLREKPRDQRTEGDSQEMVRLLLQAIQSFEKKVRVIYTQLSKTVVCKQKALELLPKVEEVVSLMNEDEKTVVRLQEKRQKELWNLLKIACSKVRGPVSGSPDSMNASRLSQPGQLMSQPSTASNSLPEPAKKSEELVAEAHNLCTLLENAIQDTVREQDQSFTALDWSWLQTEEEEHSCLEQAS
# [9] = target: T3, Inhibitor of nuclear factor kappa-B kinase subunit beta (Homo sapiens); settings: at 1 µM
# [10] = target: T4, Inhibitor of nuclear factor kappa-B kinase subunit epsilon (Homo sapiens) (UniProt Q14164); settings: at 0.1 µM
# T4 sequence (whole entry): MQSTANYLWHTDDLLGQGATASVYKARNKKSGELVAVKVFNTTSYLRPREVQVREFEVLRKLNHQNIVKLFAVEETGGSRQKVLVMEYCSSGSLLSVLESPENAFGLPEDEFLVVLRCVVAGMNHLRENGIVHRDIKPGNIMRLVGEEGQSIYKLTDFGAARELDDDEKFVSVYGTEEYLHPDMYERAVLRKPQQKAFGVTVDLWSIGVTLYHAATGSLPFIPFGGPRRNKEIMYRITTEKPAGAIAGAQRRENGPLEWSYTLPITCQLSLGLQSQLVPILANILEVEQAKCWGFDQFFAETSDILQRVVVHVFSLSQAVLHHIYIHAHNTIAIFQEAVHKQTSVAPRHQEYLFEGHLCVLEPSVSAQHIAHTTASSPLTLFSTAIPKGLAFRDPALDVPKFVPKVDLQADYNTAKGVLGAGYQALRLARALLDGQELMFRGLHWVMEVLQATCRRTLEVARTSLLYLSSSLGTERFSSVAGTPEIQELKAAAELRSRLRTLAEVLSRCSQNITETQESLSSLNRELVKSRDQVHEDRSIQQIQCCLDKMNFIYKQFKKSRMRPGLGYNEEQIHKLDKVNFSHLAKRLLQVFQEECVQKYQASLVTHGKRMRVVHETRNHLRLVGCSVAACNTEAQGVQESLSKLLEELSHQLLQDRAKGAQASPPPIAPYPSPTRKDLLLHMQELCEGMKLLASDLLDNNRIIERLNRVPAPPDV
# [11] = target: T4, Inhibitor of nuclear factor kappa-B kinase subunit epsilon (Homo sapiens); settings: at 1 µM
# [12] = target: T5, Serine/threonine-protein kinase Nek1 (Homo sapiens) (UniProt Q96PY6); settings: at 0.1 µM
# T5 sequence (whole entry): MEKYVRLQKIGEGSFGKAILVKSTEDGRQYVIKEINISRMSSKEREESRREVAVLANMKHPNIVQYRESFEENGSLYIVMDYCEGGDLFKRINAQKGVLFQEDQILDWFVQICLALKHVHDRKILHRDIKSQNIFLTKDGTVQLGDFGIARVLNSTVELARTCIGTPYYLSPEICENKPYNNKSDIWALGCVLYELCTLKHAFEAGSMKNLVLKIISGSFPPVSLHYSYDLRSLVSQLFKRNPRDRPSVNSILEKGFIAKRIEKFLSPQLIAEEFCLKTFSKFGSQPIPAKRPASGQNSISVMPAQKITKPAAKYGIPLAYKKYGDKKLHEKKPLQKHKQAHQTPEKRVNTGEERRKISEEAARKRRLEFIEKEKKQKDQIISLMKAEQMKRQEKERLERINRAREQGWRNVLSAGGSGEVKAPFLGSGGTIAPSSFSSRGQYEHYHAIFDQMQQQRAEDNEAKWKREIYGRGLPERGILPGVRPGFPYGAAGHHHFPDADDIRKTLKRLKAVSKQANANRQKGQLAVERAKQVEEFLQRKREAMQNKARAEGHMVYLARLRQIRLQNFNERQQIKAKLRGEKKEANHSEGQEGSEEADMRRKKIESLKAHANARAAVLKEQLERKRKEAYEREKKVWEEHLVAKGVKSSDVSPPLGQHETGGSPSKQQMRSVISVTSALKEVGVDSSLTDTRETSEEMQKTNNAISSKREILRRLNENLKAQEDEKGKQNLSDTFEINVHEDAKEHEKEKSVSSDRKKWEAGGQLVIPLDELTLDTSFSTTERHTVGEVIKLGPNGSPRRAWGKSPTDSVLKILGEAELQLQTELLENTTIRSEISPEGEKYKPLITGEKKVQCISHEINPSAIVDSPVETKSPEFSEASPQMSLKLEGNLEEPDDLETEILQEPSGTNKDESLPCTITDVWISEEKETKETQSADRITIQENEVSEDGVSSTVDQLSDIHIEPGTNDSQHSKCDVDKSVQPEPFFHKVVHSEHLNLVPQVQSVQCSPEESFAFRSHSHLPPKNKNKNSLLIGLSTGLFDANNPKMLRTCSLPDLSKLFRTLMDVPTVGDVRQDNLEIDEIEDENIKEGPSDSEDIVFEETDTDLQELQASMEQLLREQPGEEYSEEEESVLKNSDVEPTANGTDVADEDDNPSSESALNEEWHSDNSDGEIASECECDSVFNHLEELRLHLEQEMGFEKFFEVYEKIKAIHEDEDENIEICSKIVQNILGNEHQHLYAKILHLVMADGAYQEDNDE
# [13] = target: T5, Serine/threonine-protein kinase Nek1 (Homo sapiens); settings: at 1 µM
# [14] = target: T6, Serine/threonine-protein kinase Nek2 (Homo sapiens) (UniProt P51955); settings: at 0.1 µM
# T6 sequence (whole entry): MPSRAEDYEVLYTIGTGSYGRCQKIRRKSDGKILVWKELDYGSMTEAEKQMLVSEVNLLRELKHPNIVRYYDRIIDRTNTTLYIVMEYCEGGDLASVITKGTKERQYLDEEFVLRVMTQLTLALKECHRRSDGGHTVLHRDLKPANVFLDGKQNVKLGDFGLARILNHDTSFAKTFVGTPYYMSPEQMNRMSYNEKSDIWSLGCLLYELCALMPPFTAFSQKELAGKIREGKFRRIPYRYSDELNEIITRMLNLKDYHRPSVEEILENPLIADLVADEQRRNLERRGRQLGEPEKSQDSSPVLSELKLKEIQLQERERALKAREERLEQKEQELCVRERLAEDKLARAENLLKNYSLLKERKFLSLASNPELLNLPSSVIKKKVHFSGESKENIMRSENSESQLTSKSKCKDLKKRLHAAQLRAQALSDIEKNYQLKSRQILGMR
# [15] = target: T6, Serine/threonine-protein kinase Nek2 (Homo sapiens); settings: at 1 µM
# [16] = target: Serine/threonine-protein kinase Nek6 (Homo sapiens) (UniProt Q9HC98); settings: at 0.1 µM
# Sequence of Serine/threonine-protein kinase Nek6 (Homo sapiens) (Q9HC98 whole entry): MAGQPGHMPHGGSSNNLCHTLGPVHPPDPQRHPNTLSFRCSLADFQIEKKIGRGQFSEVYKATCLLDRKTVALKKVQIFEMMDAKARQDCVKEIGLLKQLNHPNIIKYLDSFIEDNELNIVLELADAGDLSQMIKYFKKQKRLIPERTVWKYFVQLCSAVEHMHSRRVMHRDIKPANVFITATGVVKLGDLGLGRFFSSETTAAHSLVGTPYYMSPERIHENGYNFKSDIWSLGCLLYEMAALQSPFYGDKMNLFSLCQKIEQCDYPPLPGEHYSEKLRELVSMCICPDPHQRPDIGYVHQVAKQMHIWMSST
# [17] = target: Serine/threonine-protein kinase Nek6 (Homo sapiens) (UniProt Q9HC98); settings: at 1 µM
# [18] = target: Serine/threonine-protein kinase Nek7 (Homo sapiens) (UniProt Q8TDX7); settings: at 0.1 µM
# Sequence of Serine/threonine-protein kinase Nek7 (Homo sapiens) (Q8TDX7 whole entry, looked up): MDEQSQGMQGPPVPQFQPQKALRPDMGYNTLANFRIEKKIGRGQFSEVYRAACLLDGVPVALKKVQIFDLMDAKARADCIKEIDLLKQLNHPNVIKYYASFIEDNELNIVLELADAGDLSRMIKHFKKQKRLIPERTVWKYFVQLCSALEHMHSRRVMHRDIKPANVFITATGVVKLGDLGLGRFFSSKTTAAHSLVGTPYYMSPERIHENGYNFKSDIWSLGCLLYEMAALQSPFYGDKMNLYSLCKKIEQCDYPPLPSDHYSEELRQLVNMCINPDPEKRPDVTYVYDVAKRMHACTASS
# [19] = target: Serine/threonine-protein kinase Nek7 (Homo sapiens) (UniProt Q8TDX7); settings: at 1 µM
# [20] = target: T7, Serine/threonine-protein kinase Nek9 (Homo sapiens) (UniProt Q8TD19); settings: at 0.1 µM;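 also: reported value is the mean percent inhibition of NEK9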
# T7 sequence (whole entry): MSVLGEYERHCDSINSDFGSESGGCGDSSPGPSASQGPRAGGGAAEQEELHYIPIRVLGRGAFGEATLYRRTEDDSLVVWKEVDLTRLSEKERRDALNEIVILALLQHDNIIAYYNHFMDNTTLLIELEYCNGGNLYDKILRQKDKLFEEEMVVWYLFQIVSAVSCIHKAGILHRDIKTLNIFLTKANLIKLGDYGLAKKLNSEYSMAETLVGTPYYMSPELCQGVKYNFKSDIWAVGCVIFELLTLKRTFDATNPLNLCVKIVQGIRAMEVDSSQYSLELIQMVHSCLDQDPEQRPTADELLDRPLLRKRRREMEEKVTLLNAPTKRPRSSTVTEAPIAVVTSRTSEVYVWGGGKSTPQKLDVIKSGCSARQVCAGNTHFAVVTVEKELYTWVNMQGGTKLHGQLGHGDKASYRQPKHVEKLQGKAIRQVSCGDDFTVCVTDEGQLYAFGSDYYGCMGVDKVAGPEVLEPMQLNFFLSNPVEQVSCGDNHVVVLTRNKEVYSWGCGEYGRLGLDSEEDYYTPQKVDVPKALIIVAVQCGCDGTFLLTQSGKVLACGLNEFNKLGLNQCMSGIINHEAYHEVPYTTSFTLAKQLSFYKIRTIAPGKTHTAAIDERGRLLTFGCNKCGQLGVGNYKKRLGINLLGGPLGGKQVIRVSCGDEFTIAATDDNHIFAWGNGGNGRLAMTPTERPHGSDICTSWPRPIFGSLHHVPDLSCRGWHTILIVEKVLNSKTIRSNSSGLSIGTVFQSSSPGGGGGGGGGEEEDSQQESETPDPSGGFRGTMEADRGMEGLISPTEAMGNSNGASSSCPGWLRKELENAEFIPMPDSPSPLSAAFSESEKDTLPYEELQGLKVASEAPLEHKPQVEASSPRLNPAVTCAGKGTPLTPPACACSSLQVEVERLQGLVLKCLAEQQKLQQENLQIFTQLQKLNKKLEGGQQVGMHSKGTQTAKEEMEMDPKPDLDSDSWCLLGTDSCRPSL
# Sequence of Sphingosine kinase 1 (Homo sapiens) (Q9NYA1 whole entry): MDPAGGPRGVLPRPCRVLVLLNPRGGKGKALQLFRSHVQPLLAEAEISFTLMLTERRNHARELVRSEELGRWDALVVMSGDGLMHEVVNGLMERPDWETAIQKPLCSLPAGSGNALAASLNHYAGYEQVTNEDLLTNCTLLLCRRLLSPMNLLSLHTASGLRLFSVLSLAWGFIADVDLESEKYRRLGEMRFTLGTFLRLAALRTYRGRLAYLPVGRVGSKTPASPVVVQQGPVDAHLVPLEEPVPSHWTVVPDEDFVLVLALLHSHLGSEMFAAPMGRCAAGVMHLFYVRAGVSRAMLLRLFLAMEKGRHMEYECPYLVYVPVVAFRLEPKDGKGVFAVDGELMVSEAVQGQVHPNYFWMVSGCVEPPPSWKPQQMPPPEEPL
Compound,inhibition [1] [%],inhibition [2] [%],inhibition [3] [%],inhibition [4] [%],inhibition [5] [%],inhibition [6] [%],inhibition [7] [%],inhibition [8] [%],inhibition [9] [%],inhibition [10] [%],inhibition [11] [%],inhibition [12] [%],inhibition [13] [%],inhibition [14] [%],inhibition [15] [%],inhibition [16] [%],inhibition [17] [%],inhibition [18] [%],inhibition [19] [%],inhibition [20] [%]
CN(C)c1ccc2c(c1)/C(=C/Nc1ccc(S(N)(=O)=O)cc1)C(=O)N2,-2.05,0.7,0.06,2.93,18,1.67,6.64,2.49,1.1,4.67,23.1,1.42,2.38,2.78,3.05,0.8,2.13,5.09,3.01,-1.19
Fc1ccc(-c2ncn(C3CCNCC3)c2-c2ccnc(Oc3ccc(Oc4ccccc4)cc3)n2)cc1,-0.85,-0.41,-0.56,4.31,4.14,4.44,5.03,5.84,6.14,7.47,6.34,1.09,1.58,5.87,3.38,-2.46,2.86,3.94,9.34,4.61
